# TDP1 cell CPT = DT40-hTDP1 cell growth loss with CPT. chicken DT40 Tdp1-/-;hTDP1 cells + 20 nM CPT, ATP luminescence, 48 h. Potency, µM (top dose mostly 46.2 µM), without a hit: at the top dose activity change, negative = growth inhibition, hits mostly inhibitors. actives 12% (n = 420,000); note: nearly all actives have a fitted effect of over 55% in size
#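 Chicken DT40 Tdp1-/- cells complemented with human TDP1, 400 cells/well, exposed to compounds plus 20 nM camptothecin for at least 48 h at 37 C; viability read as ATP content by CellTiter-Glo luminescence.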
# ELG1 DNA repair = inhibitors of ELG1-dependent DNA repair in HEK293T cells; HEK293T ELG1-luciferase reporter, luminescence, 16 h; DNA damage induced by 5-fluorouridine; Potency, µM (top dose mostly 46.1 µM), for the others: at the top dose activity change, negative = inhibition, hits mostly inhibitors; actives 2.3% (n = 330,000); AID 504467; note: nearly all actives have a fitted effect of over 55% in size
#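 Luminescence from the luciferase reporter, measured 30 min after ONE-Glo reagent at room temperature, was the read-out. Beforehand, 2,000 cells per well were exposed for 16 hr at 37 °C to 5-fluorouridine together with compound or vehicle.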
# RORg inh = ROR gamma (mouse) transcription inhibition; P51450; Drosophila S2 Gal4-RORgamma UAS-luciferase reporter, 20 h; Potency, µM (top dose mostly 53.6 µM), inactives show at the top dose activity change, negative = inhibition, usual class: inhibitors; actives 5.4% (n = 310,000); note: nearly all actives have a fitted effect of over 60% in size
# Target sequence (P51450 whole entry, looked up, the tested form may be a part): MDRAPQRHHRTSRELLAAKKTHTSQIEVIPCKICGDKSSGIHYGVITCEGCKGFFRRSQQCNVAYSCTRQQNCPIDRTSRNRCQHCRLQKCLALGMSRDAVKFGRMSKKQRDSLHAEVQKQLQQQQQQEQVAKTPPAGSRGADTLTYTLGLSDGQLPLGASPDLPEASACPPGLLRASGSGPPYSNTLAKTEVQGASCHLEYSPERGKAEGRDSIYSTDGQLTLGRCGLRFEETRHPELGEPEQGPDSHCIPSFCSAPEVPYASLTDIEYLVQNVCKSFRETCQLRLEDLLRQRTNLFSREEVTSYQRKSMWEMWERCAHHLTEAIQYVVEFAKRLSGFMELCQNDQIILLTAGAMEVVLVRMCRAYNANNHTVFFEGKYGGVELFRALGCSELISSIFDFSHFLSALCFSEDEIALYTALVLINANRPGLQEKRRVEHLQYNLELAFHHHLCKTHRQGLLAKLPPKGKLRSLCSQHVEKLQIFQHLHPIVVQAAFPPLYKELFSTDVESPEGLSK
#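 In this cell-based reporter format, copper sulfate (700 uM final) drives Gal4–ROR gamma fusion expression from a metallothionein promoter in Drosophila Schneider cells; compounds preincubated 1 hr, reporter read after 20 hr at ambient temperature.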
# TDP1 cell noCPT = qHTS for Inhibitors of human tyrosyl-DNA phosphodiesterase 1 (TDP1): qHTS in cells in absence of CPT; DT40 Tdp1-/- hTDP1 cells, no CPT, ATP luminescence, 48 h; Potency, µM (highest dose often 46.2 µM), inactives show at the top dose activity change, negative = growth inhibition, actives largely listed as inhibitors; actives 15% (n = 420,000); note: nearly all actives have a fitted effect of over 55% in size
#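 Camptothecin absent (DMSO only). Human TDP1-complemented DT40 knockout cells, 400 cells/well, 37 °C for minimum 48 hr; ATP measured via CellTiter-Glo, 30 min dark incubation, luminescence.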
# 12-LOX inh = blocks human arachidonate 12S-lipoxygenase; P18054; purified 12hLO, xylenol orange hydroperoxide absorbance; Potency, µM (titrated, usually from 108 µM), for inactives: at the top dose activity change, negative = inhibition, actives largely listed as inhibitors; actives 1.1% (n = 580,000)
#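 Purified human 12hLO (150 nM final) in 25 mM Hepes, 0.01% Triton X-100, pH 7.0 was preincubated 15 min at room temperature with compound. Then 40 uM arachidonic acid was added, 30 min. Hydroperoxide was read by Fe-XO absorbance ratio 573/405 nm.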
# Gal4-VP16 FLuc = inhibits Gal4-VP16 luciferase reporter, ROR gamma counter-screen. actives 3.5% (n = 310,000). Potency, µM (titrated, usually from 53.6 µM), for inactives: top-dose activity, negative = inhibition, hits mostly inhibitors. Drosophila S2 Gal4-VP16 UAS-luciferase, luminescence, 20 h;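 note: Gal4-VP16 expression switched on by copper sulfate through the metallothionein promoter; nearly all actives have a fitted effect of over 50% in size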
# * hit, by the source's call; ? = inconclusive; · = no result shown; [ ] = dose if it differs, or a comment. Shown are actives, neighbours in structure and some others; about 15% of the full set was active somewhere. Calls come from the whole dose curve; as a rule, active = well fitted curve in the direction sought with a large enough effect; inconclusive = small, poorly fitted or top-dose-only effect, or another doubt; inactive = no such curve, though single readings can be large; an effect the other way counts as inactive or inconclusive. % is set by controls: 0 for no effect and ±100 for the full control effect; potency is the fitted concentration of half-maximal effect.
SMILES,TDP1 cell CPT,ELG1 DNA repair,RORg inh,TDP1 cell noCPT,12-LOX inh,Gal4-VP16 FLuc
COC1CCCN(C(=O)c2ccc(OC3CCN(S(=O)(=O)N(C)C)CC3)cc2)C1 (centres undefined),-25.1%,?,-11.6%,?,7.3%,-1.9%
Cc1ccc(CN(C)C(=O)CN2CCCC2c2ccc3c(c2)OCCO3)cc1 (centres undefined),·,·,·,·,22.4%,·
COc1cccc(OC)c1OCCCCc1c(C)n[nH]c1C,25.9µM*,-13.4%,24.4%,?,-19.8%,-6.1%
c1ccc(-c2cn3nc(-c4ccccc4)sc3n2)cc1,-0.8%,·,·,1.9%,·,·
CCOC(=O)C1CCN(C(=O)C2CCCN(c3ncnc4c3nc3n4CCCCC3)C2)CC1 (centres undefined),?,-8.9%,1.3%,18.4µM*,35.1%,1.4%
Oc1ccc(F)c(CN2CCN(c3ncc(Cc4ccccc4)cn3)CC2)c1,?,·,·,25.9µM*,-16.1%,·
Cn1cnnc1CC1CCN(C(=O)CCc2nc3ccccc3[nH]c2=O)CC1,·,·,·,·,47.8%,·
COc1c(Cl)cc(Cl)cc1/C=C/C(=O)c1ccc(NC(=O)c2cccs2)cc1,2.31µM*,?,?,2.59µM*,-3.6%,?
Cc1cccc(CNc2ccnc(-c3cccc(NS(C)(=O)=O)c3)n2)c1,?,·,31.6%,?,?,-21.1%
Cn1c(SCC(=O)Nc2ccc(C(=O)O)cc2)nnc1-c1ccc(Cl)cc1Cl,·,·,·,·,-26.0%,·
C=CCOn1c(=O)c(-c2cc3ccccc3o2)[n+]([O-])c2ccccc21,-77.1%,?,1.4%,18.4µM*,0.0%,7.6%
COC(=O)CCCNC(=O)c1ccc(C(F)(F)F)cc1,·,·,·,·,13.0%,·
COc1ccc(/C(C)=N/OC/C(O)=C(\C#N)c2nc3ccccc3[nH]2)cc1OC,?,-0.4%,10µM*,16.4µM*,14.6%,-8.9%
CC(=O)NC12CC3CC(C1)CC(C(=O)OCC(=O)c1ccc4c(c1)OCCO4)(C3)C2,?,?,14.1µM*,?,88.0%,?
Cn1c(=O)c2c(nc(Oc3ccc(F)cc3)n2Cc2ccccc2F)n(C)c1=O,·,·,·,·,25.8%,·
O=C(NCc1cccs1)C1Cc2c(-c3ccc(Cl)cc3)ccnc2O1 (centres undefined),1.46µM*,·,·,1.84µM*,-23.6%,·
COc1cc(=O)n2c(c1C(=O)Nc1ccc(F)cc1Cl)CCCC2,·,·,·,·,3.2%,·
CCOc1ccccc1C1CC(=O)NC2=C1C(=O)CCC2 (centres undefined),?,-14.6%,18.4%,16.4µM*,-14.6%,3.2%
CNS(=O)(=O)c1cc(NS(=O)(=O)c2cc(Cl)cc(Cl)c2)ccc1C,·,·,·,·,-16.0%,·
CCOc1ccc(N(CC(=O)NCCSCc2ccc(C)cc2)S(C)(=O)=O)cc1,2.5%,-11.2%,23.2%,?,0.0%,7.9%
O=C(Nc1ccn(Cc2c(F)c(F)cc(F)c2F)n1)c1ccc(COc2ccc(Cl)cc2Cl)o1,-23.4%,?,10.8%,?,-0.7%,0.7%
O=C(COc1ccccc1)N1CCN(C(=O)c2cccc(F)c2)CC1,-6.1%,-1.2%,-9.3%[0.365 µM],-9.5%,-10.7%,·
CSc1cccc(NS(=O)(=O)c2ccc3c(c2)CCN3C(C)=O)c1,9.2µM*,?,?,3.66µM*,19.5%,4.47µM*
CC(C)=C1C2C=CC1C1C(=O)N(c3ccc4c(c3)OCO4)C(=O)C21 (centres undefined),?,11.4%,?,20.6µM*,0.0%,?
CC(C)NCC(=O)C12CC3CC(CC(C3)C1)C2,-3.6%,?,8.0%,-3.7%,11.4%,3.4%
SMILES,TDP1 cell CPT,ELG1 DNA repair,RORg inh,TDP1 cell noCPT,12-LOX inh,Gal4-VP16 FLuc
COC(=O)c1sccc1S(=O)(=O)Nc1ccc(C(O)(C(F)(F)F)C(F)(F)F)cc1,18.4µM*,·,·,20.6µM*,?,·
O=C(c1cccc(Cl)c1)N1CCN(c2cn[nH]c(=O)c2Cl)CC1,·,·,·,·,-14.1%,·
COc1ccc(N2C(=O)CSC23C(=O)N(CC(=O)NCCc2ccccc2)c2ccccc23)cc1 (centres undefined),16.4µM*,·,·,?,-5.1%,·
Cc1cccc(N2CCN(c3ccc(C(=O)O)cc3NC(=O)c3cccc(Cl)c3)CC2C)c1 (centres undefined),?,·,·,?,44.7µM*,·
CCOc1ccccc1NC(=O)C1CCCN1S(=O)(=O)c1ccccc1C(F)(F)F (centres undefined),20.6µM*,-24.5%,·,20.6µM*,7.2%,·
COc1ccc2nc(NC(=O)c3sc4nc(C)cc(C)c4c3N)sc2c1,-4.8%,?,0.0398µM*,?,0.2%,?
Cc1cccc(NC(=S)N(Cc2ccco2)C(C)c2cccs2)c1 (centres undefined),29.1µM*,?,14.1µM*,?,?,?
COc1cccc(OC)c1OCCCCCc1c(C)n[nH]c1C,?,-13.2%,?,?,?,-5.3%
O=C(CCc1ccccc1)NNC(=O)c1ccccn1,?,?,10µM*,?,12.8%,?
c1csc(-c2nc(CSc3nnc(C4CC4)n3C3CC3)co2)c1,·,·,·,·,0.0%,·
O=C(CCN1CCOCC1)c1ccc(Br)cc1,3.26µM*,2.1%,?,2.59µM*,?,12.6µM*
COc1ccc(C(C(=O)NC(C)(C)C)n2c(COc3ccc(C)cc3)nc3ccccc32)cc1 (centres undefined),18.4µM*,·,·,?,3.0%,·
Cc1ccccc1-n1cc(CN(C)C(=O)CN2C(=O)OC(C)(C)C2=O)cn1,·,·,·,·,-4.0%,·
N#Cc1ccc(CN2CCCN(CC(=O)N3CCN(C4CCS(=O)(=O)C4)CC3)CC2)cc1 (centres undefined),·,·,·,·,41.8%,·
CC1(C)CC(=O)C2=C(C1)NC(Nc1nc3ccccc3o1)=NC2c1ccccn1 (centres undefined),0.731µM*,-4.3%,3.55µM*,0.82µM*,14.8%,1.12µM*
Cc1nc(-c2ccncc2)nc(NCCNc2ncccc2C(F)(F)F)c1Cl,11.6µM*,-21.7%,-14.4%,7.31µM*,45.2%,11.9%
CCCCNC(=O)C[C@@H]1C[C@@]2(C(=O)OC)CCCCC=C2N(Cc2cccc3ccccc23)C1=O,?,·,·,?,-1.3%,·
Cc1cccc(NC2=C(NC(=O)c3ccccc3)C(=O)c3ccccc3C2=O)c1,10.3µM*,?,?,11.6µM*,14.1µM*,?
S=C(NN=C1CCCCC1)NC1CCCCC1,·,·,·,·,55.4%,·

# Source: PubChem BioAssay
